Inconclusive results are not listed. Calls of active or inactive are those of the source. Unless noted, calls come from the whole dose curve; as a rule, active = well fitted curve in the direction sought with a large enough effect in the repeat runs; inconclusive = weak or mixed curves; inactive = no such curve, though single readings can be large; an effect the other way counts as inactive or inconclusive.
Tests used:
[1] = qHTS assay to identify small molecule agonists of the RXR signaling pathway - cell viability counter screen (AID 1159529); note: nearly all actives have a fitted effect of over 50% in size; note: potency is the fitted concentration of half-maximal effect
In short: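 RXR-alpha-UAS-bla HEK 293T cells in medium with 2% charcoal-stripped FBS were pre-incubated 5 hr, then compound-treated 16 hr at 37 C. Viability was read by CellTiter-Glo luminescence in the same wells as the beta-lactamase assay, with tetraoctyl ammonium bromide as positive control.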

[2] = qHTS assay to identify small molecule antagonists of the retinoic acid receptor (RAR) signaling pathway (AID 1159552; note: nearly all actives have a fitted effect of over 50% in size; note: potency is the fitted concentration of half-maximal effect)
In short: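 Retinol signaling pathway inhibitors screened in C3RL4 RARE-luciferase reporter cells seeded overnight at 37 C, then compounds added with 1 uM (final) retinol as pathway substrate. After 6 hr at 37 C, luciferase luminescence read after 30 min at room temperature.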

[3] = qHTS assay to identify small molecule antagonists of the estrogen related receptor (ERR) signaling pathway from Tox21 library - cell viability counter screen (AID 1224834); note: nearly all actives have a fitted effect of over 30% in size; note: potency is the fitted concentration of half-maximal effect
In short: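 After 17.5 h of compound exposure at 37 C, ERR cells are incubated with CellTiter-Fluor for 30 min and fluorescence intensity serves as the viability measure.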

[4] = target: Luciferin 4-monooxygenase (Photinus pyralis) (UniProt P08659); test: qHTS assay to identify small molecule inhibitors of firefly luciferase (AID 1224835); note: nearly all actives have a fitted effect of over 25% in size; note: potency is the fitted concentration of half-maximal effect
In short: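 Inhibition of purified Photinus luciferase is measured by luminescence. Substrate levels (D-luciferin, ATP) sit at their KM values. Each compound is tested in a concentration series.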

[5] = qHTS assay to identify small molecule agonists of the constitutive androstane receptor (CAR) signaling pathway - cell viability counter screen (AID 1224836); note: nearly all actives have a fitted effect of over 45% in size; note: potency is the fitted concentration of half-maximal effect
In short: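 HepG2 cells stably carrying hCAR and a CYP2B6-2.2kb reporter; 15-concentration compounds plus PK11195 (final 0.75 uM), 23 hr at 37 C/5% CO2. Viability read by CellTiter-Fluor fluorescence.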

[6] = qHTS assay to identify small molecule antagonists of the constitutive androstane receptor (CAR) signaling pathway - cell viability counter screen (AID 1224837); note: nearly all actives have a fitted effect of over 45% in size; note: potency is the fitted concentration of half-maximal effect
In short: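 Counter screen run in HepG2-CYP2B6-hCAR cells: 4 hr settle, compound titration (15 concentrations) with 50 nM CITCO, 23 hr at 37 C/5% CO2, CellTiter-Fluor fluorescence.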

[7] = qHTS assay to identify small molecule antagonists of the retinoid acid receptor (RAR) signaling pathway - cell viability counter screen (AID 1159551); note: nearly all actives have a fitted effect of over 35% in size; note: potency is the fitted concentration of half-maximal effect
In short: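 Retinol-stimulated (1 uM final) C3RL4 cells, compound 6 h, 37 C; readout CellTiter-Glo luminescence (ATP) after 30 min RT incubation.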

[8] = target: Nuclear receptor subfamily 1 group I member 3 (Homo sapiens) (UniProt Q14994); test: qHTS assay to identify small molecule antagonists of the constitutive androstane receptor (CAR) signaling pathway (AID 1224838);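 note: HepG2 cells stably expressing hCAR with CYP2B6 luciferase reporter stimulated by CITCO; nearly all actives have a fitted effect of over 40% in size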; note: potency is the fitted concentration of half-maximal effect
In short: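 Cell line: HepG2 double-stable for hCAR and CYP2B6-2.2kb reporter. Agonist: CITCO, 50 nM final. Compounds: 15 concentrations, 24 h, 37 C. Detection: ONE-Glo luminescence.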

[9] = target: Nuclear receptor subfamily 1 group I member 3 (Homo sapiens) (UniProt Q14994); test: qHTS assay to identify small molecule agonists of the constitutive androstane receptor (CAR) signaling pathway (AID 1224839);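 note: HepG2 cells stably carrying human CAR and a CYP2B6 luciferase reporter; series mostly up to about 92 µM; nearly all actives have a fitted effect of over 15% in size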
In short: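 HepG2 cells stably co-transfected with hCAR and a CYP2B6-2.2kb luciferase reporter; compounds at 15 concentrations with 0.75 uM PK11195 present. After 24 hr at 37 C, luciferase read by ONE-Glo luminescence.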

[10] = qHTS assay to identify small molecule antagonists of the estrogen related receptor signaling pathway with the pleiotropic PPARgamma coactivator (PGC) from Tox21 10K library - cell viability counter screen (AID 1224840; active = well fitted cell-killing curve with a large enough effect in the repeat runs, not every such curve was filed as active; note: nearly all actives have a fitted effect of over 40% in size; note: potency is the fitted concentration of half-maximal effect)
In short: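 Following seeding of 2,000 PGC/ERR cells/well and 6 hours' incubation, test compounds were delivered in DMSO. The plates then sat 17.5 hours at 37 C before a fluorogenic live-cell protease reagent (CellTiter-Fluor) was read after 30 min.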

[11] = qHTS assay to identify small molecule agonists of the estrogen related receptor signaling pathway with the pleiotropic PPARgamma coactivator (PGC) from Tox21 10K library (AID 1224842); note: nearly all actives have a fitted effect of over 15% in size
In short: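 Luminescence from One-Glo (30 min, room temperature) measured after PGC/ERR cells had 18 h at 37 C with pinned compound (23 nL in DMSO). Cells had been seeded at 2,000 per well and pre-incubated 6 h.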

[12] = target: Thyrotropin receptor (Homo sapiens) (UniProt P16473); test: qHTS assay to identify small molecule agonists of the thyroid stimulating hormone receptor (TSHR) signaling pathway (AID 1224843; calls by dose curve; note: nearly all actives have a fitted effect of over 45% in size)
In short: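 Screening of the Tox21 10K collection used HEK293 cells engineered with TSHR at 800 cells per well. After a 30-min room-temperature compound exposure, HTRF cAMP reagents were added and fluorescence recorded 1 h later.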

[13] = qHTS assay to identify small molecule agonists of the retinoic acid receptor (RAR) signaling pathway (AID 1159553)
In short: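 Reporter readout comes from luciferase under RARE control in C3RL4 cells; compound exposure lasts 6 hr at 37 C in 5% CO2, and luminescence is recorded following a 30 min room-temperature incubation with reagent.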

[14] = qHTS assay to identify small molecule antagonists of the estrogen related receptor signaling pathway with the pleiotropic PPARgamma coactivator (PGC) from Tox21 10K library (AID 1224841; call rule not given here; note: actives are mostly falling curves and most rising ones were filed inactive; nearly all actives have a fitted effect of over 50% in size; note: potency is the fitted concentration of half-maximal effect)
In short: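 qHTS antagonist format: PGC/ERR cells, 2k/well, compound in DMSO by pin transfer after 6 h attachment, 18 h treatment at 37 C, One-Glo luminescence read at 30 min.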
% is set by controls: 0 for no effect and ±100 for the full control effect.

Chain of Thyrotropin receptor (Homo sapiens) (P16473 whole entry, looked up): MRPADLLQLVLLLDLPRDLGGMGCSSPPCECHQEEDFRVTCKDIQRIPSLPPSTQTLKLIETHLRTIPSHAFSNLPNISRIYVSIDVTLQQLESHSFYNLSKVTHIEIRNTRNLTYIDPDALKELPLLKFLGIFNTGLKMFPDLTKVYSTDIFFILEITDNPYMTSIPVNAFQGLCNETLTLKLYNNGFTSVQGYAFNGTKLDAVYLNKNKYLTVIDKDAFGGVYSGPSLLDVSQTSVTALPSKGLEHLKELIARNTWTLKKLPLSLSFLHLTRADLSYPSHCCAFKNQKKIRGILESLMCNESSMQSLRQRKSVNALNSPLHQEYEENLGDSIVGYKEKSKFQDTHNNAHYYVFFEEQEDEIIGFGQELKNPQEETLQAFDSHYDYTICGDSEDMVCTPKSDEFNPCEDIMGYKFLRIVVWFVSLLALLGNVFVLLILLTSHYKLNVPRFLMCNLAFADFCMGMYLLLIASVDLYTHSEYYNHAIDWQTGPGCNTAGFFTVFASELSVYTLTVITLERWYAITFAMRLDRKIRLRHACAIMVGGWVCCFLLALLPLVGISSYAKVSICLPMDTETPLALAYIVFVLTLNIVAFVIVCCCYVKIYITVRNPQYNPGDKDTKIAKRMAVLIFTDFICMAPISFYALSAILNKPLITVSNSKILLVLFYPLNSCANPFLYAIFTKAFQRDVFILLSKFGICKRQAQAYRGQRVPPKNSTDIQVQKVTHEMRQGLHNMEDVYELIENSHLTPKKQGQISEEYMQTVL
Chain of Nuclear receptor subfamily 1 group I member 3 (Homo sapiens) (Q14994 whole entry, looked up): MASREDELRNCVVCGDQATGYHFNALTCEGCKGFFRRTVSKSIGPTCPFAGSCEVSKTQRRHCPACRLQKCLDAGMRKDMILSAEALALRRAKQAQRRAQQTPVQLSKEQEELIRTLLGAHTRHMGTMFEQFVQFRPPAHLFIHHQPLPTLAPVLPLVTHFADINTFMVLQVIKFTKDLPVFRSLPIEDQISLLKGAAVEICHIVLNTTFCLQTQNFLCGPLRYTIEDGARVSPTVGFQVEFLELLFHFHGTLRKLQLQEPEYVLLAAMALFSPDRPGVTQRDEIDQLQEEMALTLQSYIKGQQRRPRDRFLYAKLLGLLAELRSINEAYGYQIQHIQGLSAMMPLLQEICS
Chain of Luciferin 4-monooxygenase (Photinus pyralis) (P08659 whole entry, looked up): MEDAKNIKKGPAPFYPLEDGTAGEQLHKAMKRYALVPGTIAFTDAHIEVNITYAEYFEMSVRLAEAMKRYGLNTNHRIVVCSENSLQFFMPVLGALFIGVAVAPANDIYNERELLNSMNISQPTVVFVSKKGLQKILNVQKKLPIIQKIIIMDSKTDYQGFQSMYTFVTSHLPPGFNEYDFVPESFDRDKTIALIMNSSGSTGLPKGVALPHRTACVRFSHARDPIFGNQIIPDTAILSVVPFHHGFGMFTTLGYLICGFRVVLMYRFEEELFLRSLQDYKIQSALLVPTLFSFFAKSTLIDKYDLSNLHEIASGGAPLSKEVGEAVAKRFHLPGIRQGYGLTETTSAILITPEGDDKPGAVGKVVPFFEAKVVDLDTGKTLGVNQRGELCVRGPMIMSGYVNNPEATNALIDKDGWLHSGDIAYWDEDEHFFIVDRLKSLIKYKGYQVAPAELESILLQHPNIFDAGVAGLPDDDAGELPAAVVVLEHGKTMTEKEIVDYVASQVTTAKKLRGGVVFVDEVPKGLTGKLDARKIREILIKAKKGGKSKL

O=CC=C(c1ccccc1)c1ccccc1
active: Potency [3] 27.5 µM
inactive: Potency [1] | Potency [2] | Potency [4] | Potency [5] | Potency [6]

Cc1cc(O)c2ccccc2c1O
inactive: Potency [4] | Potency [5] | Potency [9] | Potency [10] | Potency [11] | Potency [12]
active: Potency [1] 15.1 µM | Potency [7] 13.3 µM | Potency [8] 16.8 µM

O=C(Nc1cccc(C(F)(F)F)c1)c1cc(Br)cc(Br)c1O
inactive: Potency [2] | Potency [13] | Potency [9] | Potency [12]
active: Potency [1] 21.9 µM | Potency [4] 3.99 µM | Potency [8] 15.4 µM | Potency [10] 6.86 µM

CCOC(=O)c1nc(C(Cl)(Cl)Cl)n(-c2ccc(Cl)cc2Cl)n1
inactive: Potency [7] | Potency [4] | Potency [9] | Potency [11]
active: Potency [1] 49 µM

Nc1cc(C(F)(F)F)ccc1S
inactive: Potency [7] | Potency [5] | Potency [6] | Potency [9] | Potency [10] | Potency [11]
active: Potency [1] 8.49 µM | Potency [14] 29.8 µM

CN(C)c1ccc(SC#N)cc1
active: Potency [2] 9.69 µM | Potency [8] 27.3 µM
inactive: Potency [1] | Potency [13] | Potency [3] | Potency [5] | Potency [9] | Potency [10]

[O-][n+]1ccccc1SSc1cccc[n+]1[O-]
inactive: activation [11] -33.7% [at 19 µM] | activation [12] 15.2% [at 19 µM]
active: Potency [1] 0.165 µM | Potency [2] 0.092 µM | Potency [3] 0.366 µM | Potency [4] 0.425 µM | Potency [5] 0.92 µM | Potency [6] 0.206 µM | Potency [14] 1.64 µM

CCCCCCCCCOC(=O)c1ccc(O)cc1
inactive: Potency [2] | Potency [13] | Potency [5] | Potency [8] | Potency [9] | Potency [14]
active: Potency [1] 24.2 µM | Potency [3] 53.7 µM | Potency [4] 70 µM

Oc1ccc(C2(c3ccc(O)cc3)CC3CC2C2CCCC32)cc1 (stereo not given)
active: Potency [1] 16.7 µM | Potency [2] 46.6 µM | Potency [3] 58.7 µM | Potency [6] 52.3 µM
inactive: Potency [4] | Potency [11]

N/C(=N\N=C\c1ccc(Cl)cc1)N/N=C/c1ccc(Cl)cc1
active: Potency [1] 19 µM | Potency [3] 33.5 µM | Potency [4] 9.77 µM
inactive: Potency [13] | Potency [5] | Potency [6] | Potency [8] | Potency [9] | Potency [14] | Potency [11] | Potency [12]

CCC(CN)=C(c1ccccc1)c1ccccc1
inactive: Potency [1] | Potency [7] | Potency [4] | Potency [5] | Potency [6] | Potency [9] | Potency [12]

CCCCN1C(=O)[C@@H]([C@H](O)C2CCCCC2)NC(=O)C12CCN(Cc1ccc(Oc3ccc(C(=O)O)cc3)cc1)CC2
inactive: Potency [1] | Potency [7] | Potency [4] | Potency [5] | Potency [8] | Potency [9] | Potency [14] | Potency [11] | Potency [12]

OC1(c2ccc(Cl)c(C(F)(F)F)c2)CCN(CCCC(c2ccc(F)cc2)c2ccc(F)cc2)CC1
active: Potency [1] 6.74 µM | Potency [2] 26.6 µM | Potency [3] 21.1 µM | Potency [5] 23.7 µM | Potency [6] 13.3 µM | Potency [8] 13.3 µM | Potency [10] 18.8 µM | Potency [14] 29.8 µM
inactive: Potency [4] | Potency [9] | Potency [11] | Potency [12]

[Cl][Au]([Cl])[Cl]
active: Potency [1] 24.5 µM | Potency [2] 30.6 µM | Potency [3] 27.3 µM | Potency [5] 7.7 µM | Potency [6] 3.86 µM | Potency [10] 7.7 µM | Potency [14] 1.72 µM
inactive: Potency [11]

Cc1nc(-c2ccc3c(c2)CCN(CCC2CCC(NC(=O)/C=C/c4ccc(F)cc4)CC2)CC3)no1 (stereo not given)
inactive: Potency [1] | Potency [7] | Potency [4] | Potency [5] | Potency [6] | Potency [8] | Potency [9] | Potency [10] | Potency [12]

CCOc1nc2cccc(C(=O)OC(C)OC(=O)OC3CCCCC3)c2n1Cc1ccc(-c2ccccc2-c2nn[nH]n2)cc1 (stereo not given)
inactive: Potency [13] | Potency [5] | Potency [6] | Potency [8] | Potency [9] | Potency [11] | Potency [12]
active: Potency [1] 27.5 µM | Potency [3] 54.4 µM | Potency [4] 56.4 µM | Potency [10] 43.2 µM | Potency [14] 54.4 µM

Nc1ccc2cc(S(=O)(=O)O)cc(O)c2c1N=Nc1ccccc1C(F)(F)F
inactive: Potency [1] | Potency [2] | Potency [13] | Potency [9] | Potency [10] | Potency [11]
active: Potency [4] 63.3 µM

O=C(Oc1cccc2cccnc12)c1ccccc1
inactive: Potency [7] | Potency [9] | Potency [11] | Potency [12]
active: Potency [1] 8.49 µM

CC(C)(C)C1CCC(CC2=C(O)c3ccccc3C(=O)C2=O)CC1 (stereo not given)
inactive: Potency [1] | Potency [13] | Potency [3] | Potency [4] | Potency [8] | Potency [9] | Potency [11] | Potency [12]

Cc1[nH]cnc1C[C@H]1CCc2c(C)c3ccccc3n2C1=O
inactive: Potency [13] | Potency [4] | Potency [9] | Potency [11] | Potency [12]
active: Potency [1] 19 µM | Potency [3] 47.4 µM | Potency [14] 23.7 µM

CCCCCCCCCCCCCCCC(=O)OC[C@H](O)[C@H]1OC(=O)C(O)=C1O
active: Potency [1] 38.9 µM | Potency [4] 63.3 µM
inactive: Potency [7] | Potency [5] | Potency [6] | Potency [8] | Potency [9] | Potency [10] | Potency [14] | Potency [11] | Potency [12]

From PubChem BioAssay (Tox21)
